Bioassay records deposited in PubChem by National Center for Advancing Translational Sciences (NCATS).
Compounds with a hit are over-represented: about 1.8% of the library has one in this group of screens.
TrxR1 substrate – is turned over as a substrate by rat TrxR1 | purified TrxR1 substrate turnover, NADPH consumption readout | AID 588456 | Potency, µM (doses to about 114 µM), for inactives: at the top dose activity change, negative = substrate turnover | 390,000 tested, 0.01% active | O89049; further: potency means the concentration at half of the fitted maximal effect; on the % scale 0 is the no-effect control and ±100 the full control effect; nearly all actives have a fitted effect of over 50% in size
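Rat TrxR1, dispensed at 90 nM, was prereduced with 400 uM NADPH (final) for 5 min at ~22 deg C, then incubated with compound 15 min before 400 uM selenite. A first-read NADPH fluorescence drop versus no-compound background flagged substrates.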
Vif-A3G inh – blocks the Vif interaction with human APOBEC3G; Q9HC16; HeLa A3G-eYFP + Vif (tagged APOBEC3G with the HIV-1 protein that degrades it), YFP fluorescence, overnight; Potency, µM (titrated, usually from 46.1 µM), for the others: at the highest dose activity, negative = active, most hits filed as inhibitors; 410,000 tested, 0.076% active; AID 602310; further: potency means the concentration at half of the fitted maximal effect; on the % scale 0 is the no-effect control and ±100 the full control effect; nearly all actives have a fitted effect of over 60% in size
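Read-out is eYFP fluorescence (Ex 488/Em 500-530) from Vif-expressing HeLa A3G-eYFP cells; more signal means A3G escaped Vif-mediated degradation. Cells plated overnight, compound pinned in, incubated overnight at 37 deg C.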
VDR inh – inhibitors of human vitamin D receptor. VDR-SRC2-3 peptide fluorescence polarization, 2 h. P11473. 400,000 tested, 0.93% active. Potency, µM, without a hit: max response, negative = inhibition, actives largely listed as inhibitors. AID 504847; further: potency means the concentration at half of the fitted maximal effect; on the % scale 0 is the no-effect control and ±100 the full control effect
Target sequence (P11473 whole entry, looked up): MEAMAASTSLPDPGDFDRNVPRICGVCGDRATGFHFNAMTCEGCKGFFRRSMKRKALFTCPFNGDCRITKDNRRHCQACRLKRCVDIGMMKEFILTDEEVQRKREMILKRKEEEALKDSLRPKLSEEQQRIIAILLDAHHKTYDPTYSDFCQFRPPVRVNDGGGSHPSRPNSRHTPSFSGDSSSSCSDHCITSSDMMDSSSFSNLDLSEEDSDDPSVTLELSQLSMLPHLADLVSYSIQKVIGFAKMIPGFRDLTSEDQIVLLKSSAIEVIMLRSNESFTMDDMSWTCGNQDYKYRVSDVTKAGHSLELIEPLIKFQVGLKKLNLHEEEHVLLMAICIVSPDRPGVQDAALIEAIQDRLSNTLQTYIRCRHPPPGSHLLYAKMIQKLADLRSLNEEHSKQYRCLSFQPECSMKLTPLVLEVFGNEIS
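Fluorescence polarization assay measuring small-molecule disruption of VDR binding to the coregulator peptide SRC2-3. Compounds were pin-transferred (23 nl) into the reagent mix and incubated 2 h at room temperature before reading.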
TrxR1 inh-1 – blocks rat thioredoxin reductase 1; O89049; recombinant rTrxR1, NADPH fluorescence consumption, selenite substrate; Potency, µM (series often up to 114 µM), for inactives: top-dose activity change, negative = inhibition, usual class: inhibitors; 390,000 tested, 1% active; AID 588453; further: potency means the concentration at half of the fitted maximal effect; on the % scale 0 is the no-effect control and ±100 the full control effect; nearly all actives have a fitted effect of over 65% in size
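Rat TrxR1 (90 nM in the dispensed reagent) was pre-reduced with 400 uM NADPH for 5 min at room temperature, then incubated with compound for 15 min. After 400 uM selenite was added, NADPH fluorescence (Ex 340/Em 450 nm) was followed for 8 min.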
Vif-APOBEC3F blk – inhibitors of Vif-A3F interaction | HeLa A3F-eYFP + Vif (tagged APOBEC3F with the HIV-1 protein that degrades it), YFP fluorescence increase | Potency, µM (doses to about 46.1 µM), for the others: at the highest dose activity, negative = active | 390,000 tested, 0.2% active; further: potency means the concentration at half of the fitted maximal effect; % of control where 0% means no effect; nearly all actives have a fitted effect of over 65% in size
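Fluorescence increase (Ex 488/Em 500-530) after overnight compound treatment at 37 deg C flags inhibition of Vif-driven A3F-eYFP loss in stable HeLa A3F-eYFP/Vif cells seeded overnight beforehand.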
VDR confirm – confirmation of human vitamin D receptor inhibitors. shares compounds with VDR inh. VDR-coactivator inhibition assay, qHTS confirmation. Potency, µM, most hits filed as inhibitors. 840 tested, 89% active; further: potency means the concentration at half of the fitted maximal effect
VDR FP – blocks human VDR-coactivator binding in fluorescein assay | shares compounds with VDR inh | VDR-coactivator binding, fluorescein fluorescence polarization | Potency, µM (doses to about 57.1 µM), without a hit: top-dose activity change, negative = inhibition, actives largely listed as inhibitors | 840 tested, 48% active; further: potency means the concentration at half of the fitted maximal effect
VDR bla reporter – VDR (human) inhibition, cell-based beta-lactamase validation; shares compounds with VDR inh; VDR beta-lactamase reporter cells, FRET ratio; cells co-treated with VDR agonist LG190178; Potency, µM (top dose mostly 46.1 µM), for the others: at the highest dose activity change, negative = inhibition, hits mostly inhibitors; 840 tested, 23% active; AID 602202; further: potency means the concentration at half of the fitted maximal effect; on the % scale 0 is the no-effect control and ±100 the full control effect
VDR viability – counter-screen for vitamin D receptor inhibitors: cytotoxicity; Potency, µM (top dose mostly 48.3 µM), inactives show top-dose activity change, negative = cytotoxicity, usual class: cytotoxic; cytotoxicity counter-screen, cell viability, qHTS; shares compounds with VDR inh; 840 tested, 18% active;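 further: potency means the concentration at half of the fitted maximal effect; plate controls were DMSO for no effect and high-concentration cycloheximide for full effect; nearly all actives have a fitted effect of over 75% in size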
GR inh – counter-screen for TrxR1 inhibitors: human glutathione reductase inhibition; shares compounds with TrxR1 inh-1; purified GR, DTNB reduction absorbance 405 nm kinetic; activity change, negative = inhibition, % at 57.1 µM; 55 tested, under 10 active; AID 652020
TrxR1 inh-2 – rat TrxR1 inhibition, primary screen retest. shares compounds with TrxR1 inh-1. recombinant TrxR1, NADPH fluorescence consumption, selenite substrate. Potency, µM, actives largely listed as inhibitors. 55 tested, 50% active. AID 652023
TrxR1 insulin – TrxR1 inhibition in insulin mechanism assay. shares compounds with TrxR1 inh-1. TrxR1 Trx-coupled insulin reduction, NADPH absorbance 340 nm. Potency, µM. 55 tested, 20% active. AID 652037;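 active means compounds with a measured potency under 100 micromolar; inconclusive means filed, but no rule given; inactive means potency at or above that, or unmeasurable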
TrxR1 inh-3 – blocks rat TrxR1 reduction of DTNB; shares compounds with TrxR1 inh-1; purified TrxR1, DTNB reduction, A412; Potency, µM; 55 tested, 90% active;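 active means a half-inhibiting concentration could be measured and was below 100 µM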
An asterisk follows results filed as active; i = inactive; ? = inconclusive; nt = no result given; [ ] = remark or other dose. Unless noted, the call rests on the fitted dose curve; in most records, active means well fitted curve in the direction sought with a large enough effect; inconclusive means small, poorly fitted or top-dose-only effect, or another doubt; inactive means no such curve, though single readings can be large; an effect the other way counts as inactive or inconclusive.

SMILES	TrxR1 substrate	Vif-A3G inh	VDR inh	TrxR1 inh-1	Vif-APOBEC3F blk	VDR confirm	VDR FP	VDR bla reporter	VDR viability	others
O=C(Nc1ccccc1)c1ccc2nc(-c3ccco3)c(-c3ccco3)nc2c1	-6%	0%	?	4µM*	?	nt	nt	nt	nt	GR inh=-27;TrxR1 inh-2=3.8*;TrxR1 insulin=i;TrxR1 inh-3=1.6µM*
O=C(c1ccc(-c2ccc([N+](=O)[O-])cc2)o1)N1CCCCCCC1	-11%	-20%	35µM*	5µM*	12%	nt	nt	nt	nt	GR inh=-19;TrxR1 inh-2=4.7*;TrxR1 insulin=i;TrxR1 inh-3=1µM*
CCOC(=O)c1c(C)oc2c1cc(O)c1ccccc12	12%[57.1 µM]	3%	7%	13%[57.1 µM]	8%	nt	nt	nt	nt
Cc1cc(C(C2C(=O)CC(C)(C)CC2=O)C2C(=O)CC(C)(C)CC2=O)cc(C)c1OC(F)F	8%	2%	10µM*	?	-24%	24*	?	30%	22%
CCC(C)(C)n1nnnc1C(c1ccc(O)c(OC)c1)N1CCc2ccccc2C1 (centres undefined)	7%	-2%	?	0.079µM*	1%	11*	28µM*	-2%	-7%	GR inh=8;TrxR1 inh-2=0.34*;TrxR1 insulin=i;TrxR1 inh-3=0.011µM*
Cc1nn(C)c(C)c1S(=O)(=O)N(CC(=O)N1CCN(c2ccccc2)CC1)c1ccc(C(C)C)cc1	-1%	3%	-6%	14%	-4%	nt	nt	nt	nt
Cc1ccc2c(c1)C(=O)C(=O)N2Cc1ccc(Br)cc1	-11%[57.1 µM]	?	22µM*	7%[57.1 µM]	5%	8.4*	?	-21%	?
Nc1cccc2c1C(=O)N(C(=O)/C=C/c1ccc(F)cc1)C2=O	-3%	?	28µM*	?	?	9.5*	10µM*	-1%	30%
Fc1ccc(/C=C2\CCCC3=C2Nc2ncnn2C3c2ccc(F)cc2)cc1 (centres undefined)	1%[57.1 µM]	-27%	?	0.71µM*	8%	nt	nt	nt	nt	GR inh=-16;TrxR1 inh-2=3*;TrxR1 insulin=i;TrxR1 inh-3=0.25µM*
Cc1cc(S(=O)(=O)c2ccc([N+](=O)[O-])cn2)ccc1Br	10%[57.1 µM]	-7%	?	0.11µM*	12%	2.2*	2.5µM*	7.3µM*	?	GR inh=-1;TrxR1 inh-2=0.12*;TrxR1 insulin=35µM*;TrxR1 inh-3=0.011µM*
CS(=O)(=O)N(CC(=O)N1CCN(Cc2ccccc2)CC1)c1cccc([N+](=O)[O-])c1	4%	1%	0%	-18%	7%	nt	nt	nt	nt
COc1cc2nc(N3CCCN(C)CC3)nc(Nc3ccncc3)c2cc1OC	18%	7%	nt	-30%	nt	nt	nt	nt	nt
